{"source": "PubChem BioAssay AID504660", "about": "(National Center for Advancing Translational Sciences (NCATS), 2011)", "note": "Screen size: about 360,000 compounds; about 3,700 (1%) were called active. The sample as a whole holds a higher share of actives than the screen did. A number with no mark means an inactive call. Cut-off read from the data, not from the text of the source: active = activation above about 30%; inactive = the rest."}
{"molecular_target": "D(1A) dopamine receptor (Homo sapiens) (UniProt P21728)", "sequence (P21728 whole entry, looked up)": "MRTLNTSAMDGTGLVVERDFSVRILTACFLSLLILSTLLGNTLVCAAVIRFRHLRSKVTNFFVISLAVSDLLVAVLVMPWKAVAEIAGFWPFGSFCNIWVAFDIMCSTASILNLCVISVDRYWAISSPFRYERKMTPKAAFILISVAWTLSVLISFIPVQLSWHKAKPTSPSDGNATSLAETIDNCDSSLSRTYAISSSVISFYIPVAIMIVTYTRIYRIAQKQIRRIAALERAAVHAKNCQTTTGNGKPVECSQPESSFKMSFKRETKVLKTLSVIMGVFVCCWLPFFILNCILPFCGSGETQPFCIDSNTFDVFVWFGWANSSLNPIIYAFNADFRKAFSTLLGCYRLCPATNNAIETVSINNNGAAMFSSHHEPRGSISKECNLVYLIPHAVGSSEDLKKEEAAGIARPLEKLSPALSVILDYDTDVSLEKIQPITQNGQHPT", "assay": "Allosteric Agonists of the Human D1 Dopamine Receptor: qHTS; note: 0% is about no effect", "conditions": "HEK293 T-REx D1 cells, calcium flux, agonist mode; at 2 µM; active compounds read high", "method_in_brief": "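Tetracycline-induced HEK293 TREx D1 cells, force-coupled to calcium signalling, were dye-loaded with a no-wash calcium kit. Compound was pin-added after a 10 s baseline. Fluorescence was read kinetically at 1 cycle/s for 180 s, with calcium rises flagged as agonism.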"}
{"smiles": "CN(C)CCCNC(=S)N1CCC(c2nc3ccccc3[nH]2)CC1", "activation": "-0.699%"}
{"smiles": "CN(C)CCCNC(=O)/C=C/c1ccc(OCc2c(F)cccc2Cl)cc1", "activation": "20.4%"}
{"smiles": "CC1Cc2cc(S(=O)(=O)CCC(=O)NCc3ccc(Cl)cc3)ccc2N1C(=O)C1CC1", "note": "(centres undefined)", "activation": "14%"}
{"smiles": "CCOC(=O)c1cc2ccccc2n1CC(=O)c1ccccc1", "activation": "6.36%"}
{"smiles": "CCCCN(CCCNC(=O)c1cc(Nc2ccccc2OC)nc2ccccc12)c1ccccc1", "activation": "0.606%"}
{"smiles": "CCOc1ccccc1NC(=O)Cn1c(=O)n(Cc2ccco2)c(=O)c2sc3ccccc3c21", "activation": "0.44%"}
{"smiles": "COc1cc(=O)[nH]c(=O)n1C(=O)Cc1ccccc1", "activation": "3.4%"}
{"smiles": "CC(C)(c1ccccc1)c1ccc(OCCN2CCCC2)cc1", "activation": "35.8% (active)"}
{"smiles": "CC(C)NC(=O)c1nn(-c2ccccc2F)nc1CO", "activation": "1.01%"}
{"smiles": "COc1ccc(NC(=O)Nc2cccc(-c3noc(C)n3)c2)cc1", "activation": "-0.581%"}
{"smiles": "COc1cccc(CNCCSc2nnnn2C)c1OCc1ccccc1Cl", "activation": "4.2%"}
{"smiles": "O=C(CSc1nc2c(c(=O)[nH]1)CN(Cc1ccc(F)cc1)CC2)Nc1ccccc1Cl", "activation": "3.05%"}
{"smiles": "CCOC(=O)c1c(C)[nH]c(C)c1S(=O)(=O)NCC(=O)NCc1cccc(C)c1", "activation": "6.99%"}
{"smiles": "Cc1cc2n(n1)C(c1cc(C(C)(C)C)c(O)cc1O)Nc1ccccc1-2", "note": "(centres undefined)", "activation": "38.8% (active)"}
{"smiles": "CCC(C(=O)Nc1cccc(Cl)c1C)n1nc(-c2ccc(C)cc2)ccc1=O", "note": "(centres undefined)", "activation": "1.44%"}
{"smiles": "COc1cc(CNCCSc2nnnn2C)ccc1OCc1ccc(Cl)cc1Cl", "activation": "48.2% (active)"}
{"smiles": "COc1cc(CNCc2cccs2)cc(Br)c1OC", "activation": "2.66%"}
{"smiles": "CCOC(=O)c1c(S(=O)(=O)NCC(=O)Nc2ccc(Cl)c(C(F)(F)F)c2)c(C)n(C)c1C", "activation": "6.5%"}
{"smiles": "COc1ccc(C2COC(=O)C2=N)c(NC(=O)c2ccccc2)c1", "note": "(centres undefined)", "activation": "0.266%"}
{"smiles": "c1ccc(COc2ccccc2CNCc2cccnc2)cc1", "activation": "34.6% (active)"}
{"smiles": "O=C1C(F)N([S+](=O)([O-])c2ccc3c(c2)OCCO3)CCN1[S+](=O)([O-])c1c(F)cccc1F", "note": "(centres undefined)", "activation": "-0.431%"}
{"smiles": "Cc1ccc(Cl)cc1N1CCN(C(=O)c2cccn3c(=O)c4cc(Cl)ccc4nc23)CC1", "activation": "2.28%"}
{"smiles": "O=S(=O)(c1ccc2c(c1)OCCCO2)N1CCN(S(=O)(=O)c2c(F)cccc2F)CC1", "activation": "7.42%"}
{"smiles": "O=C(Nc1ccc2c(c1)OCO2)c1cc(-c2cccc(Cl)c2)on1", "activation": "-1.41%"}
{"smiles": "O=S(=O)(Nc1ccccc1N1CCOCC1)c1ccc(Cl)s1", "activation": "0.142%"}
{"smiles": "COc1cccc(CNCc2c(C(=O)O)n(Cc3ccc(C)cc3)c3cc(C)ccc23)c1OC", "activation": "0.928%"}
{"smiles": "CCCn1c2ccccc2c2cnn(CC(=O)N(C)c3ccccc3CC)c(=O)c21", "activation": "0.732%"}
{"smiles": "COC(=O)C[n+]1cccc2ccccc21", "activation": "87.9% (active)"}
{"smiles": "O=C(NC1CC(=O)N(c2ccc(F)cc2)C1)c1cccs1", "note": "(centres undefined)", "activation": "1.75%"}
{"smiles": "O=C(NCCN1C(=O)S/C(=C\\c2cccnc2)C1=O)c1ccc(S(=O)(=O)N2CCCC2)cc1", "activation": "1.07%"}
{"smiles": "Cc1cc(S(=O)(=O)c2cc3ccc(O)c(C)c3oc2=O)ccc1F", "activation": "56.6% (active)"}
{"smiles": "Cc1cccc(NC(=O)CN(c2ccc(C(C)C)cc2)S(=O)(=O)c2c(C)nn(C)c2C)c1C", "activation": "3.58%"}
{"smiles": "CCOC(=O)c1c(C)oc2nc(C)nc(N(CC(C)C)CC(C)C)c12", "activation": "5.8%"}
{"smiles": "CCN(Cc1ccccc1)Cc1c(O)ccc2c(=O)c(-c3ccc(Cl)cc3Cl)coc12", "activation": "-1.31%"}
{"smiles": "Cc1cc(NC(=O)C2CCC(CNS(=O)(=O)c3ccc(Br)s3)CC2)ccc1Br", "note": "(centres undefined)", "activation": "9.94%"}
{"smiles": "COc1ccc(Cl)cc1S(=O)(=O)N1CCC(O)(c2ccc(Cl)cc2)CC1", "activation": "4.61%"}
{"smiles": "S=C(Nc1ccc(Br)cc1)NC1CCN(Cc2ccccc2)CC1", "activation": "39.5% (active)"}
{"smiles": "CCOc1ccc(Cn2nnc(C(=O)Nc3ccc(OC)cc3OC)c2N)cc1", "activation": "6.39%"}
{"smiles": "Cc1ccc(C)c(CN2CCC(CNC(=O)Nc3ccc(C)c(F)c3)CC2)c1", "activation": "26.2%"}
{"smiles": "COc1cccc(NC(=O)N2CCN(C(=O)c3nsc4ccccc34)CC2)c1", "activation": "10.2%"}
{"smiles": "O=S(=O)(NC1CCCCC1)c1ccc(F)c2ccccc12", "activation": "102% (active)"}
{"smiles": "CC1CN(C(=O)CN2C(=O)NC(C)(c3ccccc3)C2=O)CC(C)O1", "note": "(centres undefined)", "activation": "0.601%"}
{"smiles": "COc1ccc(N2CCN(c3cc(C)nc4nncn34)CC2)cc1", "activation": "5.83%"}
{"smiles": "CCOC(=O)CNC(=O)c1cc2c(=O)n3cccc(C)c3nc2s1", "activation": "-0.0788%"}
{"smiles": "CCCCOC(=O)/C(C#N)=C/c1ccc(-c2cccc(C(F)(F)F)c2)o1", "activation": "6.87%"}
{"smiles": "Cc1ccc(S(=O)(=O)N2[C@@H](c3ccccc3F)C(C(=O)O)=CC[C@H]2c2ccc(Cl)cc2)cc1", "activation": "3.48%"}
{"smiles": "CCc1ccccc1NC(=O)N1CCN(C(=O)c2nsc3ccccc23)CC1", "activation": "2.7%"}
{"smiles": "COc1ccc(C2(C)NC(=O)N(CC(=O)c3ccc4c(c3)OCO4)C2=O)cc1", "note": "(centres undefined)", "activation": "38.5% (active)"}
{"smiles": "O=C(c1cccnc1)N1CCN(S(=O)(=O)c2cccs2)CC1", "activation": "1.36%"}
{"smiles": "COc1ccccc1N1CCN(C(CNC(=O)C(=O)NCc2ccc(C)cc2)c2cccnc2)CC1", "note": "(centres undefined)", "activation": "3.64%"}
{"smiles": "CCN1CCN(c2ncc3c(n2)CC(c2ccccc2O)CC3=O)CC1", "note": "(centres undefined)", "activation": "9.15%"}
{"smiles": "COc1ccc(N(CC(=O)NCCc2ccc(Cl)cc2)S(=O)(=O)c2c(C)nn(C)c2C)cc1", "activation": "0.495%"}
{"smiles": "Cc1ccc(N2CC(NC(=O)Cc3cccs3)CC2=O)cc1", "note": "(centres undefined)", "activation": "-0.478%"}
{"smiles": "COc1ccccc1CNS(=O)(=O)c1ccc2c(c1)NC(=O)CS2", "activation": "4.9%"}
{"smiles": "CSCCC(NC(=O)COc1ccccc1)C(=O)OCC(=O)c1cc2ccccc2o1", "note": "(centres undefined)", "activation": "5.5%"}
{"smiles": "COC(=O)c1ccc(Sc2ccc(F)cc2)c(N)c1", "activation": "2.52%"}
{"smiles": "Cc1ccc2nc(COc3cccc(NC(=O)c4ccccc4Cl)c3)cc(=O)n2c1", "activation": "0.0743%"}
{"smiles": "COc1ccc(C(=O)NNC(=S)NC(=O)c2ccccc2)cc1", "activation": "84.2% (active)"}
{"smiles": "COc1ccc(C(=O)CN2C(=O)NC(C)(c3ccc(C)cc3)C2=O)cc1OC", "note": "(centres undefined)", "activation": "26.6%"}
{"smiles": "CCOC(=O)/C(C#N)=C/c1ccc(N2CCCCC2)cc1", "activation": "68.9% (active)"}
{"smiles": "CC1(C(=O)NCCc2c[nH]c3ccccc23)C=CC2(CCCCC2)N1C(=O)c1ccccc1", "note": "(centres undefined)", "activation": "-1.33%"}
{"smiles": "COc1cccc(C(=O)NC2=NC(c3ccc(N(C)C)cc3)CC(=O)N2)c1", "note": "(centres undefined)", "activation": "-0.763%"}
{"smiles": "COc1cc(CNC2CCCC2)c(Br)cc1OCc1ccccc1", "activation": "42.3% (active)"}
{"smiles": "COc1cccc2cc(-c3nc(Cl)c4c5c(sc4n3)CC(C)CC5)c(=O)oc12", "note": "(centres undefined)", "activation": "-0.914%"}
{"smiles": "C=CCOc1cccc(C2C(C(=O)c3ccc(C)o3)=C(O)C(=O)N2c2nnc(C)s2)c1", "note": "(centres undefined)", "activation": "29.7%"}
{"smiles": "CCCCc1nn2c(=O)cc(COC(=O)c3ccc(NC(=O)c4ccccc4C)cc3)nc2s1", "activation": "4.38%"}
{"smiles": "CCCS(=O)(=O)c1c(Nc2ccccc2C)sc(C(=O)c2ccccc2)c1N", "activation": "32.6% (active)"}
{"smiles": "COc1ccccc1Nc1c2c(nc3ccc(NC(=O)/C=C/c4cc(OC)c(OC)c(OC)c4)cc13)CCCC2", "activation": "-0.5%"}
{"smiles": "Cc1ccc(CNC(=O)c2cccc3c2C(=O)c2ccc(N4CCC(C)CC4)cc2S3(=O)=O)cc1", "activation": "179% (active)"}
{"smiles": "COc1cccc(/C=C/C(=O)OCC(=O)N2CCCc3ccccc32)c1", "activation": "9.89%"}
{"smiles": "COc1ccc(OC)c(-c2nc(C(N)=O)c3c(n2)n(-c2ccc4c(c2)OCO4)c(=O)n3C)c1", "activation": "-1.26%"}
{"smiles": "Cc1ccc(Cl)cc1N1CCN(C(=O)c2cccc3c(=O)c(C)c(-c4ccccc4)oc23)CC1", "activation": "34.3% (active)"}
{"smiles": "O=c1c2ccccc2[nH]c(=S)n1CCN1CCC(=C(c2ccc(F)cc2)c2ccc(F)cc2)CC1", "activation": "0.942%"}
{"smiles": "CC(C)CCN(C(=O)Nc1ccc(Cl)c(Cl)c1)C(C)c1cccs1", "note": "(centres undefined)", "activation": "23.8%"}
{"smiles": "Cc1ccc(-c2nn(-c3ccccc3)cc2/C=C2\\SC(=S)N(CCCCCC(=O)O)C2=O)o1", "activation": "44.7% (active)"}
{"smiles": "CN(c1ccccc1)S(=O)(=O)c1cccc(C(=O)NNC(=O)c2ccncc2)c1", "activation": "0.604%"}
{"smiles": "O=C(Nc1cccc2cccnc12)C(F)(F)F", "activation": "0.559%"}
{"smiles": "CCOC(=O)c1c(NC(=S)Nc2ccccc2)sc2c1CCN(C)C2", "activation": "32.3% (active)"}
{"smiles": "COC(=O)c1ccccc1NC(=O)c1ccc(C#N)cc1", "activation": "1.68%"}
{"smiles": "COC(=O)c1cccc(NC(=O)CSc2nc(C)cc(=O)[nH]2)c1", "activation": "1.14%"}
{"smiles": "CCCOc1ccc(-c2c(C(=O)N/N=C/c3ccco3)nnn2-c2nonc2N)cc1", "activation": "13.8%"}
{"smiles": "Cc1cccc(-n2cc(CN3CCN(C(=O)c4ncn[nH]4)CC3)c(-c3cccc(F)c3)n2)c1", "activation": "1.07%"}
{"smiles": "Cc1ccc(C(=O)Nc2nc(-c3ccccc3)ns2)cc1", "activation": "-0.0471%"}
{"smiles": "CC(C)(C)N(Cc1ccccc1)C(=O)c1ccncc1", "activation": "-0.455%"}
{"smiles": "CCOC(=O)c1ccc(N2C(=O)c3n[nH]c(C)c3C2c2ccc(O)c(OC)c2)cc1", "note": "(centres undefined)", "activation": "0.253%"}
{"smiles": "CCN(CC)C(=O)CSc1nc2cc3c(cc2c(=O)n1CCCC(=O)NCc1ccc2c(c1)OCO2)OCO3", "activation": "0.699%"}
{"smiles": "CCOC(=O)CN1C(C(=O)c2ccccc2)=C(OC(=O)C(C)(C)C)c2ccccc2S1(=O)=O", "activation": "2.02%"}
{"smiles": "NC(=O)C1=C[C@@H](c2csc3ccccc23)C[C@@H](OCc2ccc(CO)cc2)O1", "activation": "11.8%"}
{"smiles": "O=S(=O)(NCC1CC1)c1ccc(F)c(Cl)c1", "activation": "0.965%"}
